DAX1 inh-1: DAX1 (NR0B1) inhibitors on StAR promoter, primary screen, cell-based, luminescence, SF-1 (NR5A1), full-length DAX-1 | HEK293T StAR-luciferase reporter, SF-1/DAX-1 repression relief | inhibition, % at 6.8 µM | AID 652010, 2013 | actives 1.1% (n = 370,000);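 active = inhibition above the mean over all tested compounds plus 3 SD, cut at about 3.6% in these data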;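 note: 0% = DAX-1 cells with DMSO and 100% = cells lacking DAX-1 with DMSO; higher inhibition means more luminescence from relief of DAX-1 repression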
DAX1 inh-2: DAX1 (NR0B1) inhibitors, primary screen, cell-based, HEK293, Gal4-DAX1, luciferase luminescence; Nuclear receptor subfamily 0 group B member 1 (Homo sapiens), P51843; HEK293 Gal4-DAX1 luciferase reporter; inhibition, % at 6.75 µM; actives 0.99% (n = 340,000);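 active = inhibition above the mean over all tested compounds plus 3 SD, cut at about 4.2% in these data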;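 note: 0% = DAX1-transfected cells with DMSO and 100% = empty-vector control cells with DMSO; inhibition shows as a rise in luminescence from relieved DAX1 repression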
Target sequence (P51843 207-470 limits assumed): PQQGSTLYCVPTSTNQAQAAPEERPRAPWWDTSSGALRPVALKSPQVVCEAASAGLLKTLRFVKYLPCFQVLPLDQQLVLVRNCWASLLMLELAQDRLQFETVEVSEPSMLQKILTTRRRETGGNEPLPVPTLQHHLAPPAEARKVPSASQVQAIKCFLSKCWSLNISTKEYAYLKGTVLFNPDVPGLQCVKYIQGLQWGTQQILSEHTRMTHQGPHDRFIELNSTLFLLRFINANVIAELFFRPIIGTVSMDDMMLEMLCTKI
ssDAF12 agonist: S. stercoralis DAF-12 nuclear receptor activators, primary screen, cell-based, luminescence, HEK293, GRIP1 co-expression, lit1-tk-luc; HEK293 ssDAF-12/GRIP1 lit1-tk-luc reporter; % of 3 µM dafachronic acid response; activation, % at 6.8 µM; actives 1% (n = 370,000); AID 652126, 2013;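 active = activation above the mean over all tested compounds plus 3 SD, cut at about 0.9% in these data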;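 note: 0% = DMSO-only wells and 100% = 3 µM delta7-dafachronic acid wells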
hgDAF12 agonist: H. glycines DAF-12 receptor agonists, primary screen, cell-based, luminescence, HEK293, GAL4 fusion, UAS-luciferase; HEK293 GAL4-hgDAF12 UAS-luciferase reporter, agonist luminescence; normalized to butyrate control; activation, % at 6.8 µM; actives 1.8% (n = 370,000); AID 687014, 2013; Nuclear hormone receptor DAF-12 (Heterodera glycines), GAL4 fusion;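 active = activation above a cutoff set at the mean of all screened compounds plus 3 SD, cut at about 10% in these data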;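 note: 0% = DMSO wells and 100% = sodium butyrate wells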
hcDAF12 agonist: H. contortus DAF-12 nuclear receptor activators, primary screen, cell-based, luminescence, HEK293, lit1-tk-luc reporter; HEK293 hcDAF-12 lit1-tk-luc reporter; 0% DMSO, 100% Δ7-dafachronic acid; AID 652067, 2013; activation, % at 6.8 µM; actives 1.4% (n = 370,000);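 active = activation above the mean of all tested compounds plus 3 SD, cut at about 5.5% in these data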;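 note: 100% = response to 3 µM Δ7-dafachronic acid high control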
An asterisk follows results filed as active. Only some compounds are listed: those with a hit (about 4.1% of all), similar ones and a draw of the others.

Screening Cc1ccc2nc(-c3ccncc3)c(NC3CCCC3)n2c1 returned DAX1 inh-1 -1, DAX1 inh-2 5.0*, ssDAF12 agonist -1, hgDAF12 agonist 1 and hcDAF12 agonist -1.
Screening Cc1nc2nc(-c3ccccc3)nn2c(C)c1Cl returned DAX1 inh-1 2, DAX1 inh-2 2, ssDAF12 agonist 0.9*, hgDAF12 agonist 7 and hcDAF12 agonist 5.6*.
`O=C(N/N=C/c1ccccc1Cl)c1ccc(F)cc1` gave DAX1 inh-1 2, DAX1 inh-2 2, ssDAF12 agonist -2, hgDAF12 agonist 13* and hcDAF12 agonist 3.
`COc1ccc(/C=N/NC(=O)c2ccccc2OC)cc1COc1ccc(C)cc1` gave DAX1 inh-1 1, DAX1 inh-2 2, ssDAF12 agonist 1, hgDAF12 agonist 1 and hcDAF12 agonist 5.6*.
`O=C(CCN1C(=O)/C(=C/c2ccccc2F)SC1=S)NCCCn1ccnc1` gave DAX1 inh-1 0, DAX1 inh-2 0, ssDAF12 agonist -1, hgDAF12 agonist 1 and hcDAF12 agonist 6.5*.
`O=C(CSc1nnc(-c2cccnc2)n1-c1ccccc1)Nc1ccc(OCc2ccccc2)cc1` gave DAX1 inh-1 -4, ssDAF12 agonist -2, hgDAF12 agonist -2 and hcDAF12 agonist -1.
For CCOC(=O)[C@]12CCCC=C1N(CCCOC)C(=O)[C@@H]2CC(=O)NCc1cccs1 the results were DAX1 inh-1 -1, ssDAF12 agonist -1, hgDAF12 agonist 0 and hcDAF12 agonist -1.
For CCOC(=O)c1ccc(N2N=C(C)/C(=C/C=C/c3ccco3)C2=O)cc1 the results were DAX1 inh-1 0, DAX1 inh-2 0, ssDAF12 agonist -1, hgDAF12 agonist 1 and hcDAF12 agonist 1.
For COc1ccc(C(=O)N2CCCC(c3cc(C(=O)NCc4cccnc4)no3)C2)cc1 (stereo unspecified) the results were DAX1 inh-1 -1, ssDAF12 agonist -2, hgDAF12 agonist -1 and hcDAF12 agonist 1.
For O=C(O)CC(C(=O)O)n1nc(-c2ccccc2)cc1-c1ccccc1 (stereo unspecified) the results were DAX1 inh-1 1, DAX1 inh-2 1, ssDAF12 agonist 0, hgDAF12 agonist 5 and hcDAF12 agonist 5.8*.
Screening CC(C)=CCC[C@@]1(C(=O)O)[C@H]2CC=C(CO)[C@@H]1CC/C(C)=C/CC/C(C)=C/C2 returned DAX1 inh-1 -1, ssDAF12 agonist -1, hgDAF12 agonist -6 and hcDAF12 agonist -3.
Screening O=C(NCCc1ccccc1)c1c[nH]c2c(F)cccc2c1=O returned DAX1 inh-1 0, DAX1 inh-2 2, ssDAF12 agonist 0, hgDAF12 agonist 7 and hcDAF12 agonist 5.6*.
Screening O=C1CN(c2ccccc2)C(=S)N1c1ccccc1 returned DAX1 inh-1 1, DAX1 inh-2 4.4*, ssDAF12 agonist -1, hgDAF12 agonist 3 and hcDAF12 agonist 1.
COc1cc(C)ccc1C(=O)N1CCC(Oc2cccnc2)CC1 was read as DAX1 inh-1 0, ssDAF12 agonist -1, hgDAF12 agonist 3 and hcDAF12 agonist -3.
`C=CCN(Cc1ccc2c(c1)OCO2)C(C#Cc1ccccc1)c1ccccc1C(F)(F)F` (stereo unspecified) gave DAX1 inh-1 -1, ssDAF12 agonist -1, hgDAF12 agonist 2 and hcDAF12 agonist -1.
`COc1ccc(S[C@]2(C(=O)NC(C)C)CC(=O)N[C@@H]2c2ccc(OC)cc2)cc1` gave DAX1 inh-1 0, ssDAF12 agonist -1, hgDAF12 agonist 0 and hcDAF12 agonist 1.
Cc1ccc(-n2c(SCC(=O)Nc3ccc4c(c3)OCCO4)nnc2-c2cnccn2)cc1 was read as DAX1 inh-1 0, ssDAF12 agonist -1, hgDAF12 agonist -1 and hcDAF12 agonist -3.
Screening Oc1ccc(/C=N/Nc2ccc(C(F)(F)F)cn2)cc1 returned DAX1 inh-1 4.4*, DAX1 inh-2 0, ssDAF12 agonist 0, hgDAF12 agonist 9 and hcDAF12 agonist 3.
`COc1ccccc1C(=O)COC(=O)Cc1n[nH]c(=O)c2ccccc12` gave DAX1 inh-1 1, DAX1 inh-2 1, ssDAF12 agonist 0, hgDAF12 agonist 2 and hcDAF12 agonist 2.
